Assay outcomes from PubChem BioAssay.
Only some compounds are listed: those with a hit (about 2.4% of all), similar ones and a draw of the others.
ALOX12 inh – inhibitors of human 12S-lipoxygenase ALOX12. P18054. purified 12hLO, xylenol orange hydroperoxide absorbance. Potency, µM (titrated, usually from 108 µM), for the others: at the top dose activity change, negative = inhibition, hits mostly inhibitors. 580,000 tested, 1.1% active. AID 1671190; note: % is set by controls: 0 for no effect and ±100 for the full control effect
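Hydroperoxide product was detected by ferrous iron/xylenol orange as the 573 to 405 nm absorbance ratio. Arachidonic acid at 40 uM (final) was turned over for 30 min at room temperature by 150 nM human 12hLO, pH 7.0 Hepes buffer, after 15 min compound preincubation.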
Rango dissoc inh – inhibitors of RanGTP-induced Rango-importin beta complex dissociation; O95149+P62826; Biochemical FRET Rango-importin beta, RanGTP-induced dissociation; Potency, µM (series often up to 46.1 µM), for the others: at the top dose activity change, negative = inhibition; 340,000 tested, 0.071% active; AID 540253; calls by dose curve; note: % of control where 0% means no effect; nearly all actives have a fitted effect of over 45% in size
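FRET read at 45 min, room temperature: inhibitors block the CFP/YFP signal rise when RanGTP (0.6 uM Ran, 2 mM GTP, 0.2 uM RCC1) frees Rango (0.1 uM) from importin beta (0.25 uM). Pre-read after 5 min compound exposure flags interference.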
TDP1 block – blocks human tyrosyl-DNA phosphodiesterase 1; Q9NUW8; recombinant TDP1, AlphaScreen DNA substrate cleavage; Potency, µM (series often up to 130 µM), without a hit: at the highest dose activity change, negative = inhibition, usual class: inhibitors; 350,000 tested, 0.28% active; AID 485290; note: % is set by controls: 0 for no effect and ±100 for the full control effect; nearly all actives have a fitted effect of over 40% in size
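Compounds were preincubated with Tdp1 (1 nM final) for 15 min at room temperature before substrate (15 nM final) started a 5 min reaction; beads (10 ug/ml final) were then added for 10 min before AlphaScreen detection.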
Rango complex inh – inhibitors of Rango-importin beta complex formation; 340,000 tested, 0.031% active; Potency, µM (highest dose often 92.2 µM), without a hit: top-dose inhibition of complex formation; Q14974; Rango CFP/YFP FRET sensor + importin beta, 45 min; calls by dose curve;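 note: 0% = DMSO wells and 100% = buffer wells lacking importin beta; nearly all actives have a fitted effect of over 15% in size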
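FRET biosensor Rango (snurportin 1 IBB between N-terminal EYFP and C-terminal Cerulean), 50 nM in PBS/1 mM DTT/0.02% Tween-20/0.1% BSA, preincubated 5 min RT with compound; 0.125 microM importin beta added, 45 min RT, CFP/YFP FRET ratio read.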
PTAP TSG101 blk – blocks PTAP/TSG101 interaction to inhibit HIV-1 budding; Q99816; Fluorescence polarization, FITC-PTAP peptide / Tsg101 binding; Potency, µM (top dose mostly 115 µM), without a hit: at the highest dose activity change, negative = inhibition, most hits filed as inhibitors; 340,000 tested, under 10 active; AID 493005; active = well fitted inhibition curve with a large enough effect in the main read-out, with a control signal flat, not every such curve was filed as active; inconclusive = small, poorly fitted or top-dose-only effect, or effect the other way, or a change in a side signal; inactive = no such curve, though single readings can be large or run the other way; note: % of control where 0% means no effect
Target sequence (Q99816 whole entry, looked up): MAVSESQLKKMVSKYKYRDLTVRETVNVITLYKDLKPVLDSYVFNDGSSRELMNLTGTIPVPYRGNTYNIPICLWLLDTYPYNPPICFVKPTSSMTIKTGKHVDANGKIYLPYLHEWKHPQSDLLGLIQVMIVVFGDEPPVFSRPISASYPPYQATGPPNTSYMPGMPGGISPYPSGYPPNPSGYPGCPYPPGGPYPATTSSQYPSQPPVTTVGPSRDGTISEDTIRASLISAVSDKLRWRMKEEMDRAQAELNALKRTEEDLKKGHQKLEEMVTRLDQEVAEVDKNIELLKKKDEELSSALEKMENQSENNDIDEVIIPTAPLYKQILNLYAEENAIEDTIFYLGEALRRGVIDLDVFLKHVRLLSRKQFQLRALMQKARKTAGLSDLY
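Steps: Tsg101 binding domain dispensed (10 uM final), compounds pinned in DMSO, FITC-labeled PTAP-motif peptide added (50 nM final); after 20 min binding at room temperature, polarization measured.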
ClpP mod – qHTS Assay for Activators of ClpP; purified B. subtilis ClpP, FRET peptide cleavage, 20 min; Potency, µM (series often up to 57.5 µM), inactives show at the top dose activity change, negative = active; 340,000 tested, 1.9% active; active = well fitted falling curve with a large enough effect; inconclusive = small, poorly fitted or top-dose-only effect; inactive = no such curve, though single readings can be large or run the other way; note: the source files actives as falling curves though it sought activators and does not explain the sign; nearly all actives have a fitted effect of over 65% in size
Target sequence (P80244 whole entry, looked up): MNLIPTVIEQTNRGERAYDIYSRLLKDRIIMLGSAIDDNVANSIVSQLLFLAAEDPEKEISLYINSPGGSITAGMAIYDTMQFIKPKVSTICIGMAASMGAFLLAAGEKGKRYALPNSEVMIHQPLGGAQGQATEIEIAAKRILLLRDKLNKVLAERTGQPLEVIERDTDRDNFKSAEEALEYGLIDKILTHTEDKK
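Purified B. subtilis ClpP, 10 microg/mL final in Tris/HCl pH8 with KCl, BSA, glycerol and Tween-20, cleaved an Abz/nitrotyrosine-quenched decapeptide. Fluorescence (ex 320, em 430) was read at 0 and 20 min at room temperature. Delta was normalized to 5.8 microM ADEP and DMSO/no-enzyme controls.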
Active calls of the source: *; ? = inconclusive; . = not tested or not shown; ! = not active in a repeat; [ ] = remark or other dose. Unless noted, calls come from the whole dose curve; as a rule, active = well fitted curve in the direction sought with a large enough effect; inconclusive = small, poorly fitted or top-dose-only effect, or another doubt; inactive = no such curve, though single readings can be large; an effect the other way counts as inactive or inconclusive. Potency is the fitted concentration of half-maximal effect.

SMILES	ALOX12 inh	Rango dissoc inh	TDP1 block	Rango complex inh	PTAP TSG101 blk	ClpP mod
CC1(C)NC(=S)NC1=S	5%	3%	.	2%	1%	-2%
Cc1cc(C)c(CN2CCC3(Cc4ccccc4CNC3=O)C2)c(C)c1 (stereo unspecified)	1µM*	.	.	.	.	.
Cn1c(=O)c2c(ncn2CC(=O)N2CCOCC2)n(C)c1=O	-12%	0%	4%	2%	-1%	32µM*
O=C(CN1CC2CC(C1)[C@H]1CCCC(=O)N1C2)NC1CC[S+](=O)([O-])C1 (stereo partly specified)	12%	.	.	.	.	.
COc1ccc(N2CCCCS2(=O)=O)cc1S(=O)(=O)N1CCCc2ccccc21	-25%	.	.	.	.	.
NC(=O)c1ccccc1NC(=O)c1ccc2ccccc2c1	13%	-3%	2%	0%	0%	-3%
O=C(NC(=S)Nc1ccccc1C(=O)O)c1ccc2ccccc2c1	25µM*	13%	-3%	3%	6%	.
O=C1C=CC(=O)N1CCCCCCCCCCN1C(=O)C=CC1=O	2µM*	-11%	.	1%	-5%	.
CCOc1ccc(S(=O)(=O)NCc2ccc(C)cc2)c2cccnc12	13%	5%	0%	-1%	-2%	32µM*
Cc1ccc(C(C)C)c(OCC(=O)Nc2cccc(-c3nc4ncccc4o3)c2)c1	3%	.	0%[12.3 µM]	.	.	22µM*
COc1cccc(-c2cc3c(-n4cccc4)ncnc3o2)c1	37%	-18%	5%	?	-2%	14µM*
O=C(N1CCN(Cc2ccccc2)CC(O)C1)C1(N2CCCC2)CCCC1 (stereo unspecified)	54%	.	.	.	.	.
O=C(/C=C\c1ccc2c(c1)OCO2)c1ccc(F)cc1	.	.	4%[21 µM]	.	.	.
Cc1ccc(-n2nc(CO)c(C(=O)NCCCc3ccccc3)n2)cc1	?	.	7%	.	.	22µM*
O=C(Nc1c(N2CCCC2)c2ccccc2oc1=O)c1ccco1	-8%	.	.	.	.	.
O=C1c2ccccc2NC(c2ccc(O)cc2)N1Cc1ccco1 (stereo unspecified)	?	-4%	3%	3%	-2%	32µM*!
Cc1ccc(C(=O)NC(=S)Nc2ccc(Oc3ccc(Cl)cc3)cc2)cc1	7.9µM*	7%	4%	0%	0%	1%
COCCN1C(=O)CC[C@]2(C(=O)NCc3ccccc3C)CCCC[C@@H]12	55%	.	.	.	.	.
COC(=O)CNC(=O)COC(=O)c1cc(Cl)cc(Cl)c1N	0%	2%	-2%	1%	1%	2.8µM*
CCc1ccc(OCCCCCn2ccnc2)cc1	1.3µM*	0%	.	2%	0%	1%
Cc1ccc(OC(=O)/C=C/c2cccs2)cc1	4%	.	.	.	.	.
C#CCN(C)C(=O)c1onc(-c2ccc(Cl)cc2)c1[C@H](C)O	-9%[176 µM]	.	.	.	.	.
Cc1ccc(NC(=O)COc2ccc(/C=N/NC(=O)CSCc3ccccc3)cc2)cc1	16%	5%	56µM*	1%	0%	-8%
O=[N+]([O-])c1ccc(OCC2CC(c3ccccc3)=NO2)cc1 (stereo unspecified)	?	1%	3%	0%	-3%	.
CCOC(=O)c1sc2nc(C)cc(C)c2c1N	-15%	9%	8%	1%	-10%	28µM*
SMILES	ALOX12 inh	Rango dissoc inh	TDP1 block	Rango complex inh	PTAP TSG101 blk	ClpP mod
Cc1ccnc(NC(=O)C2CCN(S(=O)(=O)c3ccc(Cl)c(C(F)(F)F)c3)CC2)c1	-2%	-1%	-3%	0%	-1%	32µM*
COc1ccccc1/C=C/C(=O)N1CCOCC1	4%	-4%	-3%	4%	-1%	-23%
S=c1[nH]cc(Cc2ccccc2)s1	7.9µM*	0%	4%	4%	-1%	-3%
CCC(=O)Nc1ccccc1-c1nc2ccccc2n(CC(=O)Nc2ccc(C(C)=O)cc2)c1=O	-25%	.	.	.	.	.
CCN(CC(=O)NCCc1ccc(F)cc1)Cc1nc2ccccc2c(=O)[nH]1	3%	-6%	8%	2%	-3%	-1%
N#Cc1nc(-c2ccc(COc3ccccc3)o2)oc1N1CCCCC1	9%	.	8%	.	.	32µM*
COCCOCC(=O)N1CCCN(Cc2ccncc2)C(c2ccccc2)CC(=O)NCC1 (stereo unspecified)	35%	.	.	.	.	.
Cc1ccc(O)c(-c2cc(C(F)(F)C(F)F)nc(-c3ccccc3)n2)c1	-16%	-10%	0%	0%	-4%	25µM*
Cc1cccc(C2Nc3ccccc3C(=O)N2CCc2ccccc2)n1 (stereo unspecified)	-20%	0%	2%	-1%	-6%	18µM*
O=[N+]([O-])c1ccc(CN2CCN(c3ccc([N+](=O)[O-])cc3)CC2)cc1	3.5µM*	2%	.	?	-1%	?
C=CCn1c(=NC(=O)c2sc3ccccc3c2Cl)sc2cc(S(N)(=O)=O)ccc21	.	-16%	-3%	1%	-1%	25µM*
CCOC(=O)c1nnn(-c2nonc2-n2cccc2)c1C	-26%	1%	7%	2%	-3%	1%
CCCOC(=O)c1c(NC(=O)C2c3ccccc3Oc3ccccc32)sc2c1CCCC2	-28%	.	2%	.	.	13µM*
COc1ccc(CN2Cc3[nH]cnc3C[C@H]2c2nc(-c3ccc4ccccc4c3)no2)cc1	45%	.	.	.	.	.
CCNC(=O)COc1ccc(NC(=O)c2ccc3c(c2)NC(=O)CS3)cc1	13%	.	.	.	.	.
O=C(CCC1CCCO1)NC1CCCCNC1=O (stereo unspecified)	5%	.	.	.	.	.
COC(=O)c1sc2ncccc2c1OCc1ccc(Cl)cc1	-23%	11%	3%	-3%	-5%	35µM*
O=C(Cc1ccccc1F)N1CCC(c2nc(C3CCOCC3)no2)C1 (stereo unspecified)	24%	.	.	.	.	.
COc1ccc(NS(=O)(=O)c2cc(OC)ccc2NC(=O)c2cc(C)oc2C)cc1	35µM*	-13%	2%	-5%	-7%	0%
COC(=O)c1ccc(C2C(C#N)=C(N)Oc3cc(O)ccc32)cc1 (stereo unspecified)	25µM*	?	7%	?	3%	.
COC(=O)CN1C(=S)N(c2ccc(Cl)cc2)C(=O)C1CC(=O)Nc1ccc(Cl)cc1 (stereo unspecified)	35µM*	4%	-8%	-1%	0%	0%
COCCNC(=O)CC1Sc2ncccc2N(CC(C)C)C1=O (stereo unspecified)	-23%	.	.	.	.	.
COc1ccc2c(c1)C(=O)N1[C@H]3c4cc(Cl)ccc4OC[C@@H]3[C@H](c3ccccc3)[C@]1(C)C(=O)N2	-3%	-5%	2%	-1%	-9%	18µM*
COc1cc(-c2nc3ccc4ccccc4c3c3c2CCC3)cc(OC)c1OC	?	-3%	1%	0%	-5%	25µM*
